# In the supplement of paper PMC4466140:
# What was measured:
# Assay in all cases: SPOT peptide array binding signal intensity (averaged, normalized) (arbitrary units (background-subtracted, floor 0; scale differs between SH3 domains)); higher = stronger binding of the SH3 domain to the peptide
# [1] = target: AgAbp1
# In short: (§1)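 Binding signal refers to normalized, background-subtracted spot intensity averaged over replicates, expressed in arbitrary units that differ between domains. GST-fused SH3 domains from four yeast species were incubated at 10 μg/ml overnight at 4°C on cellulose membranes of synthetic 15-mer peptides with cysteines replaced by serines. Bound protein was detected with anti-GST antibody, an HRP anti-mouse secondary and luminol, and quantified with Genespotter.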
# [2] = target: AgBbc1
# In short: as §1
# [3] = target: AgBem1-D1
# In short: as §1
# [4] = target: AgBzz1-D1
# In short: as §1
# [5] = target: AgBzz1-D2
# In short: as §1
# [6] = target: AgCyk3
# In short: as §1
# [7] = target: AgFus1
# In short: as §1
# [8] = target: AgHof1
# In short: as §1
# [9] = target: AgHse1
# In short: as §1
# [10] = target: AgLsb1
# In short: as §1
# [11] = target: AgLsb4
# In short: as §1
# [12] = target: AgMyo5
# In short: as §1
# [13] = target: AgNbp2
# In short: as §1
# [14] = target: AgRvs167
# In short: as §1
# [15] = target: AgSho1
# In short: as §1
# [16] = target: AgSla1-D1-D2
# In short: as §1
# [17] = target: AgSla1-D3
# In short: as §1
# [18] = target: CaAbp1-D1
# In short: as §1
# [19] = target: CaAbp1-D2
# In short: as §1
# [20] = target: CaBbc1
# In short: as §1
# [21] = target: CaBem1-D1
# In short: as §1
# [22] = target: CaBzz1-D1
# In short: as §1
# [23] = target: CaBzz1-D2
# In short: as §1
# [24] = target: CaCyk3
# In short: as §1
# [25] = target: CaFus1
# In short: as §1
# [26] = target: CaHof1
# In short: as §1
# [27] = target: CaHse1
# In short: as §1
# [28] = target: CaLsb1
# In short: as §1
# [29] = target: CaLsb4
# In short: as §1
# [30] = target: CaMyo5
# In short: as §1
# [31] = target: SpBzz1-D2
# In short: as §1
# [32] = target: SpCyk3
# In short: as §1
# [33] = target: SpHof1
# In short: as §1
# [34] = target: SpHof1-2
# In short: as §1
# [35] = target: SpHof1-3
# In short: as §1
# [36] = target: SpHse1
# In short: as §1
# [37] = target: SpLsb1
# In short: as §1
# [38] = target: SpLsb4
# In short: as §1
# [39] = target: SpMyo1
# In short: as §1
# [40] = target: SpNbp2
# In short: as §1
# [41] = target: SpPex13
# In short: as §1
# [42] = target: SpRvs167
# In short: as §1
# [43] = target: SpSla1-D1-D2
# In short: as §1
# [44] = target: SpSla1-D3
# In short: as §1
binder,measurement,setting,value
RVRKTHVPASKRPSG,SPOT peptide array binding signal intensity,[1],81.5
same,SPOT peptide array binding signal intensity,[2],105
same,SPOT peptide array binding signal intensity,[3],48.5
same,SPOT peptide array binding signal intensity,[4],2
same,SPOT peptide array binding signal intensity,[5],≤ 0
same,SPOT peptide array binding signal intensity,[6],1
same,SPOT peptide array binding signal intensity,[7],118
same,SPOT peptide array binding signal intensity,[8],7
same,SPOT peptide array binding signal intensity,[9],210
same,SPOT peptide array binding signal intensity,[10],0.75
same,SPOT peptide array binding signal intensity,[11],18
same,SPOT peptide array binding signal intensity,[12],≤ 0
same,SPOT peptide array binding signal intensity,[13],91
same,SPOT peptide array binding signal intensity,[14],1
same,SPOT peptide array binding signal intensity,[15],5
same,SPOT peptide array binding signal intensity,[16],18
same,SPOT peptide array binding signal intensity,[17],1.5
same,SPOT peptide array binding signal intensity,[18],919
same,SPOT peptide array binding signal intensity,[19],520
same,SPOT peptide array binding signal intensity,[20],188
same,SPOT peptide array binding signal intensity,[21],18
same,SPOT peptide array binding signal intensity,[22],30
same,SPOT peptide array binding signal intensity,[23],48.8
same,SPOT peptide array binding signal intensity,[24],7.5
same,SPOT peptide array binding signal intensity,[25],200
same,SPOT peptide array binding signal intensity,[26],0.5
same,SPOT peptide array binding signal intensity,[27],9.75
same,SPOT peptide array binding signal intensity,[28],0.5
same,SPOT peptide array binding signal intensity,[29],33
same,SPOT peptide array binding signal intensity,[30],≤ 0
GRLRPKRIAPWHLIQ,SPOT peptide array binding signal intensity,[31],1.5
same,SPOT peptide array binding signal intensity,[32],7
same,SPOT peptide array binding signal intensity,[33],70
same,SPOT peptide array binding signal intensity,[34],1.5
same,SPOT peptide array binding signal intensity,[35],299
same,SPOT peptide array binding signal intensity,[36],309
same,SPOT peptide array binding signal intensity,[37],5.5
same,SPOT peptide array binding signal intensity,[38],95.5
same,SPOT peptide array binding signal intensity,[39],2.5
same,SPOT peptide array binding signal intensity,[40],110
same,SPOT peptide array binding signal intensity,[41],4
same,SPOT peptide array binding signal intensity,[42],9
same,SPOT peptide array binding signal intensity,[43],≤ 0
same,SPOT peptide array binding signal intensity,[44],≤ 0
